# Experimental data as given in publication PMC5540273 (PLoS ONE, 2017).
# Key:
# Conditions in all cases: concentration: 1 μM, replicates: in singlicate; n = 1
# SBK1 = tested on: SBK1
# SGK2 = tested on: SGK2
# SGK3 = tested on: SGK3
# SGK = tested on: SGK
# SIK2 = tested on: SIK2
# SIK = tested on: SIK
# SLK = tested on: SLK
# SNARK = tested on: T1, SNARK
# T1 construct: gene NUAK2
# SNRK = tested on: SNRK
# SRC = tested on: SRC
# SRMS = tested on: SRMS
# SRPK1 = tested on: SRPK1
# SRPK2 = tested on: SRPK2
# SRPK3 = tested on: SRPK3
# STK16 = tested on: STK16
# STK33 = tested on: STK33
# STK35 = tested on: STK35
# STK36 = tested on: STK36
# STK39 = tested on: STK39
# SYK = tested on: SYK
# 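Note: KINOMEscan kinase panel screen.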
smiles,measurement,setting,value
COc1cc2c(Nc3cccc(NC(=O)c4ccccc4)c3)ncnc2cc1OCCCN1CCOCC1 [GSK223810],%Inh,SBK1,34%
same,%Inh,SGK2,13%
same,%Inh,SGK3,1%
same,%Inh,SGK,0%
same,%Inh,SIK2,7%
same,%Inh,SIK,0%
same,%Inh,SLK,0%
same,%Inh,SNARK,0%
same,%Inh,SNRK,0%
same,%Inh,SRC,94.7%
same,%Inh,SRMS,0%
same,%Inh,SRPK1,34%
same,%Inh,SRPK2,0%
same,%Inh,SRPK3,23%
same,%Inh,STK16,0%
same,%Inh,STK33,4%
same,%Inh,STK35,5%
same,%Inh,STK36,9%
same,%Inh,STK39,0%
same,%Inh,SYK,9%
COc1cc2ncnc(Nc3ccc(OCc4ccccc4Br)c(Cl)c3)c2cc1OC.Cl [GI261590],%Inh,SBK1,7%
same,%Inh,SGK2,11%
same,%Inh,SGK3,0%
same,%Inh,SGK,4%
same,%Inh,SIK2,12%
same,%Inh,SIK,0%
same,%Inh,SLK,86%
same,%Inh,SNARK,0%
same,%Inh,SNRK,0%
same,%Inh,SRC,0%
same,%Inh,SRMS,0%
same,%Inh,SRPK1,0%
same,%Inh,SRPK2,32%
same,%Inh,SRPK3,5%
same,%Inh,STK16,6%
same,%Inh,STK33,0%
same,%Inh,STK35,18%
same,%Inh,STK36,0%
same,%Inh,STK39,7%
same,%Inh,SYK,33%
O=C(c1ccc(-c2cc(-c3c[nH]nc3-c3ccccn3)ccn2)cc1)N1CCCC1 [GW792479],%Inh,SBK1,0%
same,%Inh,SGK2,8%
same,%Inh,SGK3,0%
same,%Inh,SGK,0%
same,%Inh,SIK2,12%
same,%Inh,SIK,19%
same,%Inh,SLK,3%
same,%Inh,SNARK,0%
same,%Inh,SNRK,0%
same,%Inh,SRC,17%
same,%Inh,SRMS,0%
same,%Inh,SRPK1,0%
same,%Inh,SRPK2,64%
same,%Inh,SRPK3,26%
same,%Inh,STK16,16%
same,%Inh,STK33,0%
same,%Inh,STK35,0%
same,%Inh,STK36,0%
same,%Inh,STK39,0%
same,%Inh,SYK,20%
O=c1cc(N2CCOCC2)nc2n(Cc3cccc(Cl)c3)ccn12 [GSK2296823],%Inh,SBK1,32%
same,%Inh,SGK2,0%
same,%Inh,SGK3,13%
same,%Inh,SGK,0%
same,%Inh,SIK2,9%
same,%Inh,SIK,0%
same,%Inh,SLK,0%
same,%Inh,SNARK,0%
same,%Inh,SNRK,5%
same,%Inh,SRC,2%
same,%Inh,SRMS,0%
same,%Inh,SRPK1,16%
same,%Inh,SRPK2,0%
same,%Inh,SRPK3,51%
same,%Inh,STK16,0%
same,%Inh,STK33,0%
same,%Inh,STK35,6%
same,%Inh,STK36,0%
same,%Inh,STK39,11%
same,%Inh,SYK,5%
O=C(CCO)NCCn1ccc2ncnc(Nc3ccc(Oc4cccc(C(F)(F)F)c4)c(Cl)c3)c21,%Inh,SBK1,0%
same,%Inh,SGK2,0%
same,%Inh,SGK3,0%
same,%Inh,SGK,0%
same,%Inh,SIK2,16%
same,%Inh,SIK,10%
same,%Inh,SLK,37%
same,%Inh,SNARK,0%
same,%Inh,SNRK,0%
same,%Inh,SRC,0%
same,%Inh,SRMS,0%
same,%Inh,SRPK1,0%
same,%Inh,SRPK2,0%
same,%Inh,SRPK3,4%
same,%Inh,STK16,8%
same,%Inh,STK33,0%
same,%Inh,STK35,5%
same,%Inh,STK36,0%
same,%Inh,STK39,0%
same,%Inh,SYK,4%
